Compound activity from PubChem.
Only a selection was taken, and hits are over-represented in it overall.
ST2 inh = IL1RL1 inhibition | AlphaLISA ST2-Fc/biotin-IL-33 interaction, 1 h | inhibition, % for hits at 17 µM | actives 2.3% (n = 78,000) | AID 1259354; in the data active = inhibition above about 30%
Target sequence (Q01638 whole entry, looked up): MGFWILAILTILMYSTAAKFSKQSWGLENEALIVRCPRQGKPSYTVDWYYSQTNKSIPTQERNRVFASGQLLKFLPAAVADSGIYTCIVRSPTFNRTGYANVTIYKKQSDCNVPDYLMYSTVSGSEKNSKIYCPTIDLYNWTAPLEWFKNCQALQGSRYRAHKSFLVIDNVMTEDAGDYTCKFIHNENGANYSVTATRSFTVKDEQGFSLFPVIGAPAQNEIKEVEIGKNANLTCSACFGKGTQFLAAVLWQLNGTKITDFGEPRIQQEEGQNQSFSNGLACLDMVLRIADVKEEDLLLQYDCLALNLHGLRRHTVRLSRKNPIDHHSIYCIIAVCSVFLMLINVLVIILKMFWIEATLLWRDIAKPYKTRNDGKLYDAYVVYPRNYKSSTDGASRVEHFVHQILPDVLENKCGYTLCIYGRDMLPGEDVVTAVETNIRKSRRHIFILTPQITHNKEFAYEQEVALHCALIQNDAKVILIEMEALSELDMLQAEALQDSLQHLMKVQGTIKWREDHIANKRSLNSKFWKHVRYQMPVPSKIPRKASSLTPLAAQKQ
Numbers stand for hits; 0 = inactive; ! = not confirmed by another sample.

SMILES	ST2 inh
O=[N+]([O-])c1ccc(-c2nc(NCc3cccnc3)c3ccccc3n2)cc1	96%!
CCOC(=O)C1(Cc2ccccc2)CCN(S(=O)(=O)c2ccsc2)CC1	0
O=C1NC(=O)/C(=C/c2ccc(-c3cc([N+](=O)[O-])ccc3Cl)o2)S1	0
Cc1c(NC(=O)C(c2ccccc2)c2ccccc2)cccc1[N+](=O)[O-]	44.0%
Clc1cccc(CN2CCCCCC2)c1	0
COC(=O)c1ccc(N2CCN(C(=O)CC3C(=O)NCCN3Cc3ccccc3)CC2)cc1 (stereo not drawn)	0
COc1ccccc1NC(=O)N1C[C@@H]2C[C@H](C1)c1ccc(-c3ccc(NC(C)=O)cc3)c(=O)n1C2	0
Cc1ccccc1OCCn1cc(C=C2C(=O)N(C)C(=O)N(C)C2=O)c2ccccc21	0
COCC1(C(=O)N2CCNC(=O)[C@@H]2Cc2ccccc2)CCC1	0
CC(=O)c1ccc(NC(=O)c2ccccc2F)cc1	0
O=C1N=C(N2CCN(c3ccccc3)CC2)S/C1=C/c1ccc(O)cc1	0
Clc1nc(N2CCCCC2)nc(N2CCOCC2)n1	0
O=S(=O)(Cc1ccccc1)c1ccc(Cl)cc1	0
COc1ccc(S(=O)(=O)N2C[C@@H]3C[C@H](C2)c2ccc(-c4ccc(OC(F)(F)F)cc4)c(=O)n2C3)cc1	0
Cc1cc(/C=C(\C#N)C(=O)Nc2ccccc2)c(C)n1-c1ccc(F)cc1	0
CCOc1ccc2nc(SCC(=O)C(C)(C)C)[nH]c2c1	0
O=C(Cc1c(C(=O)O)[nH]c2ccccc12)NCCN1CCOCC1	0
CCOc1ccc(S(=O)(=O)Nc2ccc(I)cc2)cc1	0
CC(C)COC(=O)C1C2C=CC3(CN(CC4CCCO4)C(=O)C13)O2 (stereo not drawn)	0
O=C(Nc1ccccc1[N+](=O)[O-])C1C2CCCCC21 (stereo not drawn)	39.0%
CCSc1nc2c(c(=O)[nH]1)C(c1ccc(OC)c(OC)c1)C1=C(CCCC1=O)N2 (stereo not drawn)	0
CN(C)C(=O)c1ccc2c(c1)NC(=O)C1CCCCN21 (stereo not drawn)	0
Cc1cc(C)nc(NS(=O)(=O)c2ccc(NC(=O)c3sc4ccccc4c3Cl)cc2)n1	0
O=C1OC(c2cc([N+](=O)[O-])ccc2Cl)=N/C1=C\c1cccc(I)c1	0
O=C(NCc1ccc(F)cc1)c1cc(=O)[nH]c2ccc(S(=O)(=O)N3CCCC3)cc12	0
SMILES	ST2 inh
CC(C)Cn1ncc2c1NC(=O)CC2c1ccccc1-c1ccco1 (stereo not drawn)	0
COc1ccc(CNc2ccccc2[N+](=O)[O-])cc1	38.0%
CCOc1ccc(Br)cc1/C=C(\C#N)c1nc2ccccc2[nH]1	0
Cc1ccc(OCc2cc(=O)n3oc(C)cc3n2)c(NC(=O)c2ccccc2Br)c1	0
CCN(c1ccccc1)S(=O)(=O)c1cc([N+](=O)[O-])ccc1N	32.0%
COc1ccc(/C=C2\SC(=O)N(c3ccc(O)cc3)C2=O)cc1	0
COc1ccc(-c2ccccc2NC(=O)C2CCCN2C2CCOCC2)cc1 (stereo not drawn)	0
CCC1CCCCN1CCCNC(=O)CSc1cc(=O)n(C)c2ccccc12 (stereo not drawn)	0
COC(=O)c1c[nH]n2c(NC3CCCCC3)c(-c3cccs3)nc12	32.0%
Cc1ccc(C(=O)Nc2cccc(OCc3cc(=O)n4cc(Cl)ccc4n3)c2)cc1	0
COc1cccc(/C=C2\C(=O)N(c3cccc(Cl)c3)N=C2C)c1	0
COc1ccc(CNC(=O)c2ccc3c(c2)NC(=O)C2CCCCN32)cc1 (stereo not drawn)	0
Nc1cc(=O)[nH]c2nnc(SCc3ccccc3)n12	0
O=C1/C(=C/c2ccc(Cl)c([N+](=O)[O-])c2)Sc2ccccc21	0
NC(=O)CCc1c[nH]c2ccccc12	0
COc1ccc(OC)c(NC(=O)Cn2cnc3c(cnn3-c3ccc(Cl)cc3)c2=O)c1	0
O=C(Cn1cnc2c(cnn2-c2ccc(Cl)cc2)c1=O)N1CCCC1	0
COc1ccc(/C=C2/SC(=Nc3ccc(S(N)(=O)=O)cc3)NC2=O)cc1	37.0%
Cc1ccc(S(=O)(=O)N(CC(=O)NCC2CCCO2)Cc2c(F)cccc2Cl)cc1 (stereo not drawn)	0
COc1ccc2oc(=O)c(C(=O)Nc3nc(-c4ccccc4)cs3)cc2c1	0
O=[N+]([O-])c1ccc(N2CCN(Cc3ccc(Br)s3)CC2)cc1	36%
NC(=O)CC(NC(=O)c1ccco1)C(=O)O (stereo not drawn)	0
COc1ccc(NC(=O)c2ccc(Br)cc2)c([N+](=O)[O-])c1	0
Cc1[nH]n(-c2ccccc2)c(=O)c1C=Nc1ccc([N+](=O)[O-])cc1Cl	0
O=C1CCCC2=C1C(c1cccc([N+](=O)[O-])c1)N(C(=O)c1ccccc1)c1ccccc1N2 (stereo not drawn)	0
SMILES	ST2 inh
CCc1ccccc1N(C(=O)c1cc(C)cc(C)c1)C1C=CS(=O)(=O)C1 (stereo not drawn)	0
Cc1cc2c(cc1C(=O)N1CCNC(C(=O)O)C1)OCCO2 (stereo not drawn)	0
CN(C)C(=O)c1nn(Cc2ccccc2)c2c1CN(C(=O)CC1=CCCCC1)CC2	0
O=C(NCCSc1c[nH]c2ccccc12)c1ccc(Br)cc1	0
CCCN(Cc1ccccc1)C(=O)Nc1ccc2snnc2c1	0
COc1ccc2oc(=Nc3ccc(-c4ccccc4)cc3)c(C(N)=O)cc2c1	0
CC(=O)c1sc(NC(=O)c2ccco2)nc1C	0
Cc1ccc(S(=O)(=O)N=C2C=C(Nc3cccc(C(=O)O)c3)C(=O)c3ccccc32)c(C)c1	48%
CC(C)NC(=O)NC[C@H]1O[C@@H](CO)[C@@H](O)[C@H]1N1CCN(c2cccc(C(F)(F)F)c2)CC1	44%
COc1cc(O)c2c(=O)c(O[C@@H]3O[C@H](CO[C@@H]4O[C@@H](C)[C@H](O)[C@@H](O[C@@H]5O[C@@H](C)[C@H](O)[C@@H](O)[C@H]5O)[C@H]4O)[C@H](O)[C@H](O)[C@H]3O)c(-c3ccc(O)c(O)c3)oc2c1	0
C=CCSc1nnc2c(n1)OC(c1ccccn1)N(C(C)=O)c1ccccc1-2 (stereo not drawn)	0
Cc1nnc(NC(=O)Nc2ccccc2)s1	0
Cc1cc(C)n(CCc2ccccc2)n1	0
Cc1sc2ncnc(Nc3ccccc3Cl)c2c1C	0
COc1ccccc1/C=C/C1=NC(=C\c2ccc(C(C)C)cc2)/C(=O)O1	45%
COc1ccc(-c2nnc(Nc3ccccc3O)c3ccccc23)cc1	0
CNC(=O)c1cc2c(=O)n3ccccc3nc2n1C	0
COc1ccc(OCc2ccc(F)cc2)c(/C=C2\C(=O)NN(c3ccccc3)C2=O)c1	0
CNc1nc2c(C)cccn2c(=O)c1C=Nc1ccccc1	33%
Cc1cccc(C(=O)Nc2cccc(OCc3cc(=O)n4ccc(C)cc4n3)c2)c1	0
CCOc1ccc(/C=c2\sc3n(c2=O)CN(c2ccc4c(c2)OCO4)CN=3)cc1	31%
O=C1CN(C(=O)c2ccccc2)C(=O)CN1C(=O)c1ccccc1	0
Cc1ccccc1NC(=O)C(NS(=O)(=O)c1cccs1)C(C)C (stereo not drawn)	0
Cc1c(C(=O)O)cccc1-c1ccc(/C=C/[N+](=O)[O-])o1	61%
CCSCCNc1nc(-c2cccnc2)nc2c1cnn2C	0
O=C1CC(N2CCC(O)CC2)C(=O)N1c1ccc(Br)cc1Br (stereo not drawn)	0
COc1cc(C=Nc2c(C)n(C)n(-c3ccccc3)c2=O)c([N+](=O)[O-])cc1OC	0
COc1cccc(-c2ccccc2NC(=O)C2CCN(Cc3cccc4ncccc34)CC2)c1	0
CC(C)c1ccc(/C=C2\Sc3ccccc3C2=O)cc1[N+](=O)[O-]	0
Cc1nc2ccccc2c2c1C(=O)N(Cc1cccnc1)C2=O	0
